This note sets out measurements from PubChem BioAssay (NCATS).

The other results are listed elsewhere or left out. A call without a number means that no potency is given here. Results filed as inconclusive are left out. Active and inactive are the calls of the source. Calls come from the whole dose curve; as a rule, active = well fitted inhibition curve with a large enough effect; inconclusive = small, poorly fitted or top-dose-only effect; inactive = flat fitted curve, though single readings scatter.
Potency is the fitted concentration of half-maximal effect.

For the assay, the target named is Luciferin 4-monooxygenase (Photinus pyralis) (UniProt P08659). Kind of assay: qHTS screen for small molecules that inhibit ELG1-dependent DNA repair: Hit Confirmation in Biochemical Luciferin Assay (AID 624253). The conditions noted are these: purified firefly luciferase, luminescence counter-screen; series mostly up to 57.5 µM. The text has this: Cancer cells divide rapidly compared to normal cells in the body. During cell division, cancer cells need to duplicate their genome by DNA replication. The failure of genome duplication leads to cancer cells' death. Therefore, inhibitors of DNA replication could specifically kill cancer cells. Based on this concept, many chemotherapeutic agents were developed and have been used to treat cancer patients. However, there are a limited number of agents available in the clinical setting, and some of those that do exist have low efficacy and severe side effects. Therefore, if we can find the compounds that effectively block DNA replication either by directly damaging DNA or by inhibiting other cellular mechanisms, the options for cancer treatment will be broadened. With this in mind, we developed a quantitative high-throughput ELG1-luciferase reporter gene assay. Small molecules that specifically block ELG1 function in response to DNA damage can be identified by monitoring the suppression of luciferase activity. Since ELG1 defines a pathway for repairing DNA damage, agents blocking ELG1 function can be used to sensitize cancer cells to chemotherapeutic agents whose mechanism of action involves the induction of DNA damage. NIH Molecular Libraries Probe Production Network [MLPCN] NIH Chemical Genomics Center [NCGC] MLPCN Grant: R03 MH092164 Assay Provider: Kyungjae Myung, NHGRI, NIH
3 uL of substrate reagent will be pipetted into each well in 1536-well white, solid-bottom plates using a FRD dispenser, followed by addition of 23 nL of DMSO or compounds by pintool. After compound addition, 1 µL of luciferase will be added into the wells. The plates will be read in a ViewLux CCD-based plate reader.
Consider `O=C(Nn1c(SCc2ccc([N+](=O)[O-])cc2)nc2ccccc2c1=O)c1ccc(F)cc1`, for which the Potency was 16.4 µM (active).

`COc1ccc(CSc2nc(N3CCOCC3)c3c(c2C#N)CC(C)(C)OC3)cc1`: the Potency entry is “inactive”. On to `Cc1ccc(Nc2nc(N3CCOCC3)nc(N3CCOCC3)n2)cc1Cl`, for which the Potency result is “inactive”.

As to `CS(=O)c1ccc(/C=C2\C=Cc3ccccc32)cc1` (stereo not given), the Potency was 1.03 µM (active). Turning to `COc1ccc(NC(=O)C2CCC(CNc3c(N4CCCCC4)c(=O)c3=O)CC2)c(OC)c1` (stereo not given), the Potency entry was “inactive”. Consider `O=C(C1CCCN(S(=O)(=O)c2ccccc2)C1)N1CCN(c2ccc(F)cc2)CC1` (stereo not given), for which the Potency result was “inactive”. Under `COc1ccc(NC(C)=O)cc1NC(=O)CN1CCN(C2c3ccccc3-c3ccccc32)CC1` stands “inactive”; under `COc1ccc(NC(=O)c2sc3nc(C)nc(N4CCN(c5ccccn5)CC4)c3c2C)c(OC)c1`, “inactive”; under `Cc1ccccc1NC(=O)CSc1nc2ccc(Nc3nc(N4CCOCC4)nc(N4CCOCC4)n3)cc2s1`, “inactive”. With `CC(=O)N1CCc2cc(Br)cc(S(=O)(=O)CCC(=O)Nc3c(C)n(C)n(-c4ccccc4)c3=O)c21`, the Potency entry is “inactive”.
